The values that follow come from PubChem BioAssay (NCATS).

Molecules are shown by their SMILES. Results filed as inconclusive are left out. Calls of active or inactive are those of the source. Calls follow the shape of the dose curve; as a rule, active = well fitted inhibition curve with a large enough effect; inconclusive = small, poorly fitted or top-dose-only effect; inactive = flat fitted curve, though single readings scatter.

What all share (assay): qHTS profiling for inhibitors of Plasmodium falciparum proliferation (AID 504749); also: nearly all actives have a fitted effect of over 60% in size
On the technique in general: qHTS replaces the single test concentration by a dilution series.

Assay [1] relates to C2A. The note with it: P. falciparum in erythrocytes, SYBR Green DNA, 72 h; series mostly up to 28.7 µM. The procedure, abridged: (§1)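 In a 72 h erythrocytic culture (37 C, humidified, 5% CO2) at 2.5% hematocrit and 0.3% starting parasitemia, compounds were tested; SYBR Green I in detergent lysis buffer stained parasite DNA overnight.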
Assay [2] relates to CP185. The following applies: P. falciparum in erythrocytes, SYBR Green DNA, 72 h; series mostly up to 28.7 µM. In a few lines:
as §1

Assay [3] has as its system CP192. The following applies: P. falciparum in erythrocytes, SYBR Green DNA, 72 h; series mostly up to 28.7 µM. The procedure, abridged: as §1
In assay [4] the test system is CP217. The following applies: P. falciparum in erythrocytes, SYBR Green DNA, 72 h; series mostly up to 28.7 µM. The procedure, abridged:
as §1

Assay [5] has as its system CP238. The note with it: P. falciparum in erythrocytes, SYBR Green DNA, 72 h; series mostly up to 28.7 µM. In a few lines:
as §1

Assay [6] deals with CP247. The following applies: P. falciparum in erythrocytes, SYBR Green DNA, 72 h; series mostly up to 28.7 µM. In a few lines:
as §1

Assay [7] relates to CP250. The following applies: P. falciparum in erythrocytes, SYBR Green DNA, 72 h; series mostly up to 28.7 µM. In a few lines:
as §1

Assay [8] deals with CP252. The following applies: P. falciparum in erythrocytes, SYBR Green DNA, 72 h; series mostly up to 28.7 µM. The procedure, abridged: as §1
Assay [9] relates to CP260. The note with it: P. falciparum in erythrocytes, SYBR Green DNA, 72 h; series mostly up to 28.7 µM. The procedure, abridged: as §1
Assay [10] has as its system CP262. The following applies: P. falciparum in erythrocytes, SYBR Green DNA, 72 h; series mostly up to 28.7 µM. The procedure, abridged:
as §1

In assay [11] the test system is CP265. The note with it: P. falciparum in erythrocytes, SYBR Green DNA, 72 h; series mostly up to 28.7 µM. The procedure, abridged:
as §1

In assay [12] the test system is CP266. The following applies: P. falciparum in erythrocytes, SYBR Green DNA, 72 h; series mostly up to 28.7 µM. In a few lines: as §1
For assay [13], the system named is CP215. The following applies: P. falciparum in erythrocytes, SYBR Green DNA, 72 h. In a few lines: as §1
The subject of assay [14] is CP237. The note with it: P. falciparum in erythrocytes, SYBR Green DNA, 72 h. In a few lines: as §1
Assay [15] has as its system CP256. The following applies: P. falciparum in erythrocytes, SYBR Green DNA, 72 h. In a few lines: as §1
Potency is read from the fitted curve at half-maximal effect.

As to `CCCOc1ccc2nc(NC(=O)OC)sc2c1`, the Potency result in [1], in [2], in assay [3], in assay [4], in [5] and in assay [6] was “inactive” in each case. Besides, the Potency result in assay [7], in assay [8], in [9], in assay [11] and in [12] was “inactive” each time. For the same compound, the compound was called inactive in assay [10].

For the compound `C=CCNC1=C2C[C@@H](C)C[C@H](OC)[C@H](O)[C@@H](C)/C=C(\C)[C@H](OC(N)=O)[C@@H](OC)/C=C\C=C(/C)C(=O)NC(=CC1=O)C2=O`, the Potency is 2 µM (active) in [1]; 2.51 µM (active) in assay [2]; 4.26 µM (active) in assay [3]; 4.78 µM (active) in assay [13]; 2 µM (active) in assay [4]; 1.26 µM (active) in [14]. Also, the Potency in [5] is 1.58 µM (active); in assay [6], 2.24 µM (active); in [7] it was 2.24 µM (active); in assay [8], 1.78 µM (active); in assay [15] it was 2.24 µM (active); in [9] it was 2.24 µM (active). The Potency in [11] is 2 µM (active); in assay [12], 10.7 µM (active).

With `COC1C(OC(=O)/C=C/C=C/C=C/C=C/C(=O)O)CCC2(CO2)C1C1(C)OC1CC=C(C)C` (stereo not drawn), the Potency in assay [13] was 6.01 µM (active); in assay [15] it was 0.0708 µM (active).
